Compound activity (PubChem BioAssay)
VDR inh = blocks the human vitamin D receptor. AID 504847. VDR-SRC2-3 peptide fluorescence polarization, 2 h. P11473. Potency, µM, most hits filed as inhibitors. 400,000 tested, 0.93% active
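FP read-out; VDR + SRC2-3 coactivator peptide; 23 nl compound by pintool; 2 h RT incubation; reagents held at 4 deg C, protected from light.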
Glioma ERSR ind = inducers of ER stress response in human glioma cells; 420,000 tested, 0.02% active; Potency, µM, actives largely listed as activators; U87-MG GRP78 promoter luciferase reporter, 16 h; also: series mostly up to about 76 µM; nearly all actives have a fitted effect of over 35% in size
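ERSR induction read as luciferase luminescence (Bright-Glo, 10 min at room temperature) in stably transfected human U87-MG glioma cells exposed to compounds for 16 h, using GRP78 as sensor.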
12-LOX inh = ALOX12 (human) lipoxygenase inhibition | Potency, µM (doses to about 108 µM), actives largely listed as inhibitors | purified 12hLO, xylenol orange hydroperoxide absorbance | 580,000 tested, 1.1% active
Target sequence (P18054 whole entry, looked up): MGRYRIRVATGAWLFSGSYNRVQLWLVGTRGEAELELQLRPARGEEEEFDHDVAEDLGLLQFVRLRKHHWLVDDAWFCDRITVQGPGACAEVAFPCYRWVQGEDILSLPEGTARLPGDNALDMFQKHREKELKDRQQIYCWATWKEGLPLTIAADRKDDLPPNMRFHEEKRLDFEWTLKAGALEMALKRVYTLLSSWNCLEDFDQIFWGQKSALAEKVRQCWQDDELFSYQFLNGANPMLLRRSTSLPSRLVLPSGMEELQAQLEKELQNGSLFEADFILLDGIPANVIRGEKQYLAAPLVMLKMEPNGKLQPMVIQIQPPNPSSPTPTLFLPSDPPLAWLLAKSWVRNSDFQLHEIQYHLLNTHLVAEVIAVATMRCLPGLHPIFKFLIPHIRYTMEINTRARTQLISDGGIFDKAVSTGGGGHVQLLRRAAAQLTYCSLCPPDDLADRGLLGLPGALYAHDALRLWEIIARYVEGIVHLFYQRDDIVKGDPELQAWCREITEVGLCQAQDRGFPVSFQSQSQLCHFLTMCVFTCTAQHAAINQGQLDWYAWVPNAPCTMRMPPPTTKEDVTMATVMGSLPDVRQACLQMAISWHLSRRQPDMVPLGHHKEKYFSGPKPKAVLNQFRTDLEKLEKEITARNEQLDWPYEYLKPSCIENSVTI
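Hydroperoxide product was detected by ferrous iron/xylenol orange as the 573 to 405 nm absorbance ratio. Arachidonic acid at 40 uM (final) was turned over for 30 min at room temperature by 150 nM human 12hLO, pH 7.0 Hepes buffer, after 15 min compound preincubation.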
G9a block = G9a (human) methyltransferase inhibition. G9a H3K9 monomethylation, AlphaScreen, 2 h. Potency, µM (series often up to 102 µM), hits mostly inhibitors. 350,000 tested, 8.8% active. AID 504332; also: nearly all actives have a fitted effect of over 75% in size
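Chemiluminescent proximity detection of H3K9 monomethylation, read after 10 min bead incubation in the dark. Reaction: 20 nM G9a, 500 nM biotin-H3K9 peptide, 20 uM SAM cofactor, 2 h, room temperature, following 15 min enzyme-compound preincubation.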
Sfp inh = Sfp phosphopantetheinyl transferase inhibition; AID 1490; 310,000 tested, 3.5% active; Q9F4F7; Biochemical Sfp PPTase activity, qHTS; Potency, µM, most hits filed as inhibitors;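 also: the enzyme is Sfp with the accession as filed and its product quenches rhodamine fluorescence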
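Buffer: 50 mM Hepes-Na pH 7.6, 10 mM MgCl2, 0.01% Nonidet P-40, 0.01% BSA. Enzyme 15 nM, pre-exposed to compound 15 min; substrates then added and fluorescence change tracked over 30 min.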
Large screens that a line does not name were inactive; ! = a repeat was not active. The entries come from a sample that favours hits as a whole. Calls follow the shape of the dose curve; as a rule, active = well fitted curve in the direction sought with a large enough effect; inconclusive = small, poorly fitted or top-dose-only effect, or another doubt; inactive = no such curve, though single readings can be large; an effect the other way counts as inactive or inconclusive.

COCCN(C)C[C@@H]1CN(C(=O)c2ccc(-c3ccccc3)n2C)C[C@@H]1CO	none (no result: VDR inh, Glioma ERSR ind, G9a block, Sfp inh)
Cc1ccc2nc(SCC(=O)c3c(N)n(C4CC4)c(=O)[nH]c3=O)[nH]c2c1	12-LOX inh inconclusive, G9a block 18µM (no result: Sfp inh)
CCOC(=O)C1=C(C)OC(n2cccc2)=C(C#N)C1c1cc(OC)ccc1OC (configuration not stated)	none (no result: VDR inh, Glioma ERSR ind, G9a block, Sfp inh)
C/C(=N/NS(=O)(=O)c1ccc(F)cc1)c1ccncc1	12-LOX inh inconclusive, G9a block 22µM
O=C(c1ccccn1)N1CC(Oc2ccc(F)c(F)c2)C1	none (no result: VDR inh, Glioma ERSR ind, G9a block, Sfp inh)
CC(C)C(=O)Nc1sc2c(c1C(N)=O)CCN(Cc1ccccc1)C2	G9a block 71µM
O=C(O)c1ccc(Nc2nc(-c3cccnc3)nc3ccccc23)cc1	G9a block 56µM (no result: VDR inh, Glioma ERSR ind, 12-LOX inh)
COc1ccccc1/C=C/C(=O)NC(=S)NC(C)C	VDR inh inconclusive, 12-LOX inh 25µM, Sfp inh inconclusive
O=C1C(=Cc2cccs2)C(=O)c2ccccc21	none
c1cncc(CN2CCN(Cc3c[nH]c4ccccc34)CC2)c1	12-LOX inh 0.32µM (no result: VDR inh, Glioma ERSR ind, G9a block, Sfp inh)
CCOC(=O)c1ccc(CC(=O)c2oc3cc(O)ccc3c2C)o1	12-LOX inh 16µM, G9a block inconclusive, Sfp inh inconclusive
O=C(CCCc1nc2ccccc2s1)N1CCN(c2ccccc2F)CC1	none
Cc1ccc(-n2nc(C)cc2NC(=O)c2ccc(C)s2)cc1	G9a block 79µM
CC(C)NC(=O)N1CCC2(CC1)CN(C(=O)Cc1csc(N)n1)Cc1ccccc1O2	none (no result: VDR inh, Glioma ERSR ind, G9a block, Sfp inh)
Cc1ccc(S(=O)(=O)NCC(c2cccs2)N(C)C)s1 (configuration not stated)	none (no result: VDR inh, Glioma ERSR ind, G9a block, Sfp inh)
NS(=O)(=O)c1cc(C(=O)O)cc(N2CCCC2)c1Oc1ccccc1	G9a block 18µM!
O=C(Nc1ccc2c(c1)OCO2)N1CCCc2ccccc21	12-LOX inh inconclusive, G9a block 56µM
Cc1ccc(Cc2c(-c3ccccc3)nc3c(C)cc(Br)cn23)cc1	none (no result: VDR inh, Glioma ERSR ind, G9a block, Sfp inh)
Cc1ccc(N2C(=O)CS(=O)(=O)CC2=O)cc1	G9a block 31.6µM
Cn1ccc(C(=O)NC(=S)Nc2ccc([N+](=O)[O-])cc2O)n1	G9a block 25µM, Sfp inh inconclusive
O=[N+]([O-])c1ccc(-c2nc(Nc3ccccc3)c3ccccc3n2)cc1	none (no result: VDR inh, Glioma ERSR ind, G9a block, Sfp inh)
CCN1CCc2c(sc(NC(=O)c3ccc(C(=O)c4ccccc4)cc3)c2C(N)=O)C1	12-LOX inh inconclusive, G9a block 71µM
Cc1cc(C)c(NCC(=O)NNC(=O)c2cnccn2)c(C)c1	none (no result: VDR inh, Glioma ERSR ind, G9a block, Sfp inh)
CCCCS(=O)CC(COc1ccc(Cl)cc1)OC(=O)c1ccccc1 (configuration not stated)	12-LOX inh inconclusive, G9a block 50.1µM
COc1ccc(S(=O)(=O)Oc2ccc(C(=S)N3CCOCC3)cc2OC)cc1	none (no result: G9a block)
COC1=CC(=O)c2ccccc2C1=O	none (no result: 12-LOX inh, G9a block, Sfp inh)
CC(C)CNc1ncnc2c1ncn2[C@H]1CN(Cc2cccc3ccccc23)C[C@@H](CO)O1	12-LOX inh inconclusive (no result: VDR inh, G9a block, Sfp inh)
O=C(c1ccco1)N1CCN(C(c2ccc(Cl)cc2)c2nnnn2CC2CCCO2)CC1 (configuration not stated)	12-LOX inh inconclusive, Sfp inh 56µM
Cc1cnc(C(=O)Nc2nnc(C3CC3)s2)cn1	12-LOX inh inconclusive, G9a block 5.62µM, Sfp inh inconclusive
O=C(Cc1noc(C(=O)NCc2ccccn2)n1)Nc1cccc2ncccc12	none (no result: VDR inh, Glioma ERSR ind, G9a block, Sfp inh)
CCCCNc1cc(C(=O)O)cc(S(N)(=O)=O)c1Oc1ccccc1	none
O=C(NCc1ccccc1)c1ncoc1-c1cccs1	none (no result: VDR inh, Glioma ERSR ind, G9a block, Sfp inh)
O=C(O)CSC1=NC(=Nc2ccc(Cl)cc2)C2(CCCCC2)N1c1cccc(C(=O)O)c1	12-LOX inh inconclusive, G9a block 4.5µM
Cc1ccc(NC(=S)NCC2CCCO2)cc1 (configuration not stated)	none
COc1ccc2c(c1)nc(SCC(=O)c1cccs1)n2C	G9a block 44.7µM, Sfp inh 89.1µM
COc1nccc(N2CCC(CC(=O)NCc3ccc(F)c(Cl)c3)CC2)n1	none (no result: VDR inh, Glioma ERSR ind, G9a block, Sfp inh)
OC(COc1ccc2c(c1)OCO2)CN1CCN(c2ccc(F)cc2)CC1 (configuration not stated)	G9a block 50.1µM
